# Test results as given in PubChem BioAssay.
# Columns and labels:
# [1] = tested on: Human papillomavirus type 1a protein E7 (residues 44-93); assay: small molecules binding HPV E7 44-93 – biochemical, small-molecule microarray, residues 44-93, 635 nm fluorescence, primary screen (AID 1108); conditions: fluorescence 635 nm, higher = more signal;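 also: E7 fragment applied at 1 µg/mL in TBST for 1 h at 4 C; score combines spot fluorescence with its signal to noise ratio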
# [2] = hepatitis C replication reporter changes, two-sided – Huh7 cells, luciferase reporter, HCV replication inhibitor project, primary screen (AID 1109); conditions: Huh7 HCV replicon luciferase reporter, 48 h; higher = more signal;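 also: huh7 hepatoma cells harbouring a luciferase neomycin HCV replicon reporter; luciferase luminescence as measure of HCV replicon replication; test concentration not given here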
# [3] = biological target: Left-right determination factor 2 (Homo sapiens) (UniProt O00292); assay: small molecules binding LEFTY2 protein – biochemical, small-molecule microarray, 635 nm fluorescence scan, primary screen (AID 1110); conditions: higher = more signal
# Sequence of Left-right determination factor 2 (Homo sapiens) (O00292 whole entry, looked up): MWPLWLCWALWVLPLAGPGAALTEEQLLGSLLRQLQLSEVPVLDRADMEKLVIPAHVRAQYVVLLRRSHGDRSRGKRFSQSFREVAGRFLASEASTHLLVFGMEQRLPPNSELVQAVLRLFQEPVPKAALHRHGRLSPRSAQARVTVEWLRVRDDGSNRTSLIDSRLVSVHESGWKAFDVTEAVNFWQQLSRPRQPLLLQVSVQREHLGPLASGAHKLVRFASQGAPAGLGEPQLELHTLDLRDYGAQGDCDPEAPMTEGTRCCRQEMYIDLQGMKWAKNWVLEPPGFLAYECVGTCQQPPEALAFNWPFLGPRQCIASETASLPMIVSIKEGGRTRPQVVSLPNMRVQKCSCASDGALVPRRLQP
# [4] = biological target: Calmodulin-1 (Homo sapiens) (UniProt P0DP23); assay: small molecules binding calmodulin-1 with EGTA – biochemical, small-molecule microarray, Cy5-labelled CALM1, profiling panel (AID 1111); conditions: Cy5-CALM1 binding fluorescence, higher = more signal;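 also: labelled calmodulin applied in Tris saline Tween buffer holding calcium plus EGTA and DTT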
# [5] = biological target: Calmodulin-1 (Homo sapiens) (UniProt P0DP23); assay: small molecules binding Ca-loaded calmodulin-1 – biochemical, small-molecule microarray, Cy5-labelled CALM1, plus calcium, artefact control for SMM control-protein annotation, profiling panel (AID 1112); conditions: Cy5-CALM1 binding fluorescence, higher = more signal;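 also: score merges spot fluorescence with signal to noise from triplicate slides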
# [6] = probe aWnt5a binding to arrayed compounds – biochemical, biotinylated probe, 635/667 nm fluorescence, primary screen (AID 1113); conditions: small-molecule microarray, higher = more signal;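 also: score merges 667 nm fluorescence intensity with signal-to-noise per printed feature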
# [7] = probe aShh binding to arrayed compounds – biochemical, biotinylated probe, 635/667 nm fluorescence, primary screen (AID 1114); conditions: small-molecule microarray, higher = more signal;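 also: probe is biotin-labelled aShh protein from a stem cell growth factor screen; measures binding of labelled protein to compounds printed on the slide; score merges feature fluorescence at 667 nm with signal-to-noise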
# [8] = probe aNog binding to arrayed compounds – biochemical, biotinylated probe, 635/667 nm fluorescence, primary screen (AID 1115); conditions: small-molecule microarray, higher = more signal;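 also: probe is biotinylated aNog protein used at 0.15 µg/mL for 1 h at 4 C; z-score combines 667 nm fluorescence of each spot with its signal to noise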
# [9] = biological target: Torsin-1A-interacting protein 1 (Homo sapiens) (UniProt Q5JTV8); assay: compound microarray binding of lysate hLAP1 – cell lysate, small-molecule microarray, COS7 lysate, 635/667 nm fluorescence, primary screen (AID 1116); conditions: 635 nm fluorescence, higher = more signal
# Sequence of Torsin-1A-interacting protein 1 (Homo sapiens) (Q5JTV8 whole entry, looked up): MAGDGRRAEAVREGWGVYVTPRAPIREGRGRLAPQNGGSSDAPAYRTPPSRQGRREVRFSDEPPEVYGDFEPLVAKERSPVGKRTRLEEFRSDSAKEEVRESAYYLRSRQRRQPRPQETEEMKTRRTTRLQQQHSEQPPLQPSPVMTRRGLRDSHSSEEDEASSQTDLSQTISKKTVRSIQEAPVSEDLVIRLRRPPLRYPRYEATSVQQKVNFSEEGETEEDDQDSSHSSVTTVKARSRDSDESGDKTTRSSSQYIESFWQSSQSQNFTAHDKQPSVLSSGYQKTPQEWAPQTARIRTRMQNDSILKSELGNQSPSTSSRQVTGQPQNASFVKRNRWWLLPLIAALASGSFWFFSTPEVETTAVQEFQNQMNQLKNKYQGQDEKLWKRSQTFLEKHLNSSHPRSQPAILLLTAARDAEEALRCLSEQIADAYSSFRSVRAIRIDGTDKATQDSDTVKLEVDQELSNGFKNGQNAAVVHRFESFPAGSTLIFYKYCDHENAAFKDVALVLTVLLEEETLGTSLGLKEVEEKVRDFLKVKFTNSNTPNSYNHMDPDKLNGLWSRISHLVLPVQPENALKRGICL
# [10] = biological target: Alpha-bungarotoxin (Bungarus multicinctus) (UniProt P60615); assay: compounds binding labelled alpha-BTX control protein – biochemical, small-molecule microarray, Alexa647 label, 635/667 nm fluorescence, artefact control for SMM control protein annotation, profiling panel (AID 1117); conditions: alpha-BTX-A647 binding fluorescence, higher = more signal
# Sequence of Alpha-bungarotoxin (Bungarus multicinctus) (P60615 whole entry, looked up): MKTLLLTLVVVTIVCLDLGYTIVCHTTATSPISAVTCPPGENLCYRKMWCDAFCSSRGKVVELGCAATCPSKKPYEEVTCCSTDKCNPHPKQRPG
Compound,composite z-score [1],z-score [2],composite z-score [3],composite z-score [4],composite z-score [5],composite z-score [6],composite z-score [7],composite z-score [8],composite z-score [9],composite z-score [10]
O=C(NCc1ccccc1)[C@@]1(CCS(=O)(=O)c2ccccc2)N=C(c2ccc(OCCCO)cc2)O[C@H]1c1ccccc1,1.44,-2.25,-0.125,1.43,0.112,0.111,0.0055,-0.0597,1.32,2.03
C=CCOC(=O)[C@@H]1[C@H]2C(=O)O[C@H](c3ccccc3)[C@H](c3ccccc3)N2[C@H](c2ccc(OCCOC(=O)[C@@H]3C[C@@H]4C(=O)N[C@@H](CCCC[N+](C)(C)C)C(=O)N4[C@@H]3c3cccc(OCCO)c3)cc2)[C@@]12C(=O)Nc1ccc(I)cc12,0.741,-2.48,0.692,1.02,0.0416,-0.0512,-0.0146,0.886,0.897,1.59
[N-]=[N+]=NCc1ccccc1C[C@]1(C(=O)O)N=C(c2ccc(OCCCO)cc2)O[C@H]1c1ccccc1N=[N+]=[N-],1.18,-1.11,0.11,1.23,0.0606,0.0919,0.0639,1.59,1.46,1.76
CS(=O)(=O)CCOC(=O)C1=CC(CCCO)=CC(c2ccc(CN3CCCC3)cc2)N(Cc2cc3c(cc2Br)OCO3)C=C1C(=O)OCCS(C)(=O)=O (stereo not given),0.981,-2.33,0.538,1.33,0.484,0.0765,0.171,1.27,2.44,1.62
C=CCNC(=O)[C@H]1[C@@H]2C(=O)O[C@@H](c3ccccc3)[C@@H](c3ccccc3)N2[C@@H](c2ccccc2OCCO)[C@]12C(=O)Nc1ccc(C#CC3=CCCCC3)cc12,1.12,-3.52,0.531,0.904,-0.321,-0.1,0.0588,0.163,0.358,0.99
COc1ccc(C(=O)O[C@H]2CC[C@]3(C)C4=C(CCC3C2(C)C)[C@]2(C)CC[C@H]([C@H](C)CCCC(C)C)[C@@]2(C)CC4)cc1 (stereo not given in full),-0.0389,0.606,0.567,-0.459,-0.83,-0.0792,-0.0553,-0.0242,0.0921,-0.086
O=C1OCCC/C=C\[C@H]2OC34C=CCN(Cn5nnc6ccccc65)C(=O)[C@H]3N(CCCCCCO)C(=O)[C@@H]4C12 (stereo not given in full),-0.311,-0.625,-1.17,-0.824,-0.317,-0.18,-0.0035,0.599,-0.401,-0.716
C=CCNC(=O)[C@H]1[C@@H]2C(=O)O[C@@H](c3ccccc3)[C@@H](c3ccccc3)N2[C@@H](c2ccc(O)cc2)[C@]12C(=O)N(C(=O)OCCOC)c1ccc(C#CCNC(N)=O)cc12,0.863,-0.767,1.01,-0.0456,0.143,0.0077,-0.0769,0.0989,0.585,1.07
O=C1OCCC=C[C@H]2OC34C=CCN(CCN5CCOCC5)C(=O)[C@H]3N(CCCCCCO)C(=O)[C@@H]4C12 (stereo not given in full),-0.149,-0.135,-0.0529,-0.304,-1.07,-0.178,-0.289,-0.484,0.551,-0.288
CC(C)N1C(=O)c2ccccc2[C@](C)(C(=O)NCc2ccccc2)[C@@H]1c1ccc(CO)cc1,-0.375,0.0554,-1,-0.742,-0.514,-0.0735,-0.19,-0.141,1.13,-0.491
COC(=O)[C@@]1(Cc2ccc(OC)cc2)[C@H]2c3cc(C(=O)N4CCCC4)n(Cc4ccccc4)c3C[C@H]2CN1C(=O)c1ccccc1,1.16,-1.76,0.117,2.3,0.817,1.29,2.49,2.87,0.0976,0.75
COCCOC(=O)N1C(=O)[C@@]2(c3cc(C#Cc4ccc(OC)cc4)ccc31)[C@H](C(N)=O)[C@H]1C(=O)O[C@H](c3ccccc3)[C@H](c3ccccc3)N1[C@@H]2c1ccccc1OCCO,1.33,-1.49,0.738,2.22,0.618,-0.0134,-0.0988,0.168,2.3,2.97
O=C1C2C=CC(C(O)C3CCCCC3)N(Nc3ccc([N+](=O)[O-])cc3)C2C(=O)N1c1ccccc1 (stereo not given),1.37,-0.057,-1.4,1.16,0.164,-0.0944,-0.0035,0.283,0.721,1.96
